Records with an inconclusive call do not appear. Active and inactive are the calls of the source. Calls follow the shape of the dose curve; as a rule, active = well fitted inhibition curve with a large enough effect; inconclusive = small, poorly fitted or top-dose-only effect; inactive = flat fitted curve, though single readings scatter.
What was measured:
[1] = target: Luciferin 4-monooxygenase (Photinus pyralis) (UniProt P08659); experiment: Biochemical firefly luciferase enzyme assay for NPC (AID 624030);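 also: purified P. pyralis luciferase at 10 nM with luciferin and ATP substrate; nearly all actives have a fitted effect of over 70% in size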
Procedure, shortened: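 Purified P. pyralis luciferase at 10 nM in 50 mM Tris Acetate (final), luminescence read within 5 minutes of enzyme addition to compounds. Activity normalised to PTC124 versus DMSO; concentration-response curves classed by r2, magnitude and activity.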

ATS95 = experiment: qHTS profiling for inhibitors of Plasmodium falciparum proliferation (AID 504749); also: nearly all actives have a fitted effect of over 60% in size; details: P. falciparum in erythrocytes, SYBR Green DNA, 72 h; series mostly up to 28.7 µM
Procedure, shortened: (§1)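 SYBR Green fluorescence (ex 485 nm, em 535 nm) reports parasite DNA after 72 h compound exposure of infected red cells at 0.3% parasitemia, 2.5% hematocrit; signal normalized to 0.29 uM artemisinin and vehicle wells.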

CP185 = experiment: as above; details: P. falciparum in erythrocytes, SYBR Green DNA, 72 h; series mostly up to 28.7 µM
Procedure, shortened: as §1

CP237 = experiment: as above; details: P. falciparum in erythrocytes, SYBR Green DNA, 72 h; series mostly up to 28.7 µM
Procedure, shortened: as §1

CP250 = experiment: as above; details: P. falciparum in erythrocytes, SYBR Green DNA, 72 h; series mostly up to 28.7 µM
Procedure, shortened: as §1

CP265 = experiment: as above; details: P. falciparum in erythrocytes, SYBR Green DNA, 72 h; series mostly up to 28.7 µM
Procedure, shortened: as §1

CP268 = experiment: as above; details: P. falciparum in erythrocytes, SYBR Green DNA, 72 h; series mostly up to 28.7 µM
Procedure, shortened: as §1

CP269 = experiment: as above; details: P. falciparum in erythrocytes, SYBR Green DNA, 72 h; series mostly up to 28.7 µM
Procedure, shortened: as §1

CP305 = experiment: as above; details: P. falciparum in erythrocytes, SYBR Green DNA, 72 h; series mostly up to 28.7 µM
Procedure, shortened: as §1

CP329 = experiment: as above; details: P. falciparum in erythrocytes, SYBR Green DNA, 72 h; series mostly up to 28.7 µM
Procedure, shortened: as §1

CP335 = experiment: as above; details: P. falciparum in erythrocytes, SYBR Green DNA, 72 h; series mostly up to 28.7 µM
Procedure, shortened: as §1

ECU = experiment: as above; details: P. falciparum in erythrocytes, SYBR Green DNA, 72 h; series mostly up to 28.7 µM
Procedure, shortened: as §1

FAB9 = experiment: as above; details: P. falciparum in erythrocytes, SYBR Green DNA, 72 h; series mostly up to 28.7 µM
Procedure, shortened: as §1

JCK = experiment: as above; details: P. falciparum in erythrocytes, SYBR Green DNA, 72 h; series mostly up to 28.7 µM
Procedure, shortened: as §1

N140 = experiment: as above; details: P. falciparum in erythrocytes, SYBR Green DNA, 72 h; series mostly up to 28.7 µM
Procedure, shortened: as §1

P93_24 = experiment: as above; details: P. falciparum in erythrocytes, SYBR Green DNA, 72 h; series mostly up to 28.7 µM
Procedure, shortened: as §1

PC49 = experiment: as above; details: P. falciparum in erythrocytes, SYBR Green DNA, 72 h; series mostly up to 28.7 µM
Procedure, shortened: as §1

SC27B = experiment: as above; details: P. falciparum in erythrocytes, SYBR Green DNA, 72 h; series mostly up to 28.7 µM
Procedure, shortened: as §1

TAB113 = experiment: as above; details: P. falciparum in erythrocytes, SYBR Green DNA, 72 h; series mostly up to 28.7 µM
Procedure, shortened: as §1

TAB165 = experiment: as above; details: P. falciparum in erythrocytes, SYBR Green DNA, 72 h; series mostly up to 28.7 µM
Procedure, shortened: as §1

Measured: Potency

Sequence of Luciferin 4-monooxygenase (Photinus pyralis) (P08659 whole entry, looked up): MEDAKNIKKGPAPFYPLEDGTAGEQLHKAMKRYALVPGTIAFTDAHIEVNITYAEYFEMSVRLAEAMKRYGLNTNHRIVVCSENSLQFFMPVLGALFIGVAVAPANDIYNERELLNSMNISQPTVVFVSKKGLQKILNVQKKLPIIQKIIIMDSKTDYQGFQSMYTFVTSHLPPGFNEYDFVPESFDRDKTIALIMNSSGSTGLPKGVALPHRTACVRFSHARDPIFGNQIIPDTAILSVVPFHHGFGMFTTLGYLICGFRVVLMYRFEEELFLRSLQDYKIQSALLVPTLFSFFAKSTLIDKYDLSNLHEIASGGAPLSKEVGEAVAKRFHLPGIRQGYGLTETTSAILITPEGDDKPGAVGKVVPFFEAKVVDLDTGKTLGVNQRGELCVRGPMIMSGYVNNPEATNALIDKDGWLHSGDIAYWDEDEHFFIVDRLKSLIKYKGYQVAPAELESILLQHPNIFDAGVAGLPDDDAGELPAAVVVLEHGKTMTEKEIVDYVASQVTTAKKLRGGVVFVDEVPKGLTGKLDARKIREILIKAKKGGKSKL

C[C@H](N)Cc1ccccc1
inactive: all assays above

CC1OC(O[C@H]2C[C@@H](O)[C@]3(CO)[C@@H]4C(CC[C@]3(O)C2)[C@@]2(O)CC[C@H](C3=CC(=O)OC3)[C@@]2(C)C[C@H]4O)C(O)C(O)C1O (some centres not stated)
inactive: all assays above

Cc1ccc2c(c1)[C@@H]1CN(C)CC[C@H]1N2
not listed: CP237
inactive: all other assays above

C=C1Nc2ccccc2C(=O)N1c1ccccc1C
inactive: all assays above

CC12CCC3C4CCC(=O)C(O)=C4CCC3C1CCC2OC(=O)CCC1CCCC1 (configuration not stated)
inactive: all assays above

Cc1cc(C)cc(C(=O)OC2CC3CCC(C2)N3C)c1 (configuration not stated)
not listed: ECU
inactive: all other assays above

CC(Cc1ccccc1)N(C)C (configuration not stated)
not listed: CP268
inactive: all other assays above

CN1C2CCC1C(C(=O)O)C(OC(=O)c1ccccc1)C2 (configuration not stated)
inactive: all assays above

[S]=[Sb][S][Sb]=[S]
inactive: all assays above
